Measurements as given in PubChem BioAssay (EPA / NIEHS).
Active and inactive are the calls of the source. The calls were made as follows: active = hit-call score of the fitted dose curve at least 0.9, where 1 is the maximum; inactive = score below 0.9.

Experiments:
[1] = target: Transcription factor E2F1 (Homo sapiens) (UniProt Q01094); assay: ATG_E2F_CIS: Attagene CIS-FACTORIAL HepG2 Assay for human E2F Transcription Factor 1 (AID 2282935); details: HepG2 Attagene cis-reporter, E2F reporter RNA transcripts; actives raise or lower the signal
Method in brief: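 HepG2 cells transiently transfected with multiplexed cis-element reporter units, dosed for 24 h. Reporter mRNA measured by RT-PCR, 6-FAM primer-extension labeling, HpaI digestion and capillary electrophoresis; bidirectional fit versus DMSO baseline.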

[2] = ATG_M_61_CIS: Attagene CIS-FACTORIAL HepG2 Assay for M61 Transcription Factor (Internal Marker) (AID 2282937); details: HepG2 Attagene CIS-FACTORIAL M61 internal marker reporter; actives raise or lower the signal
Method in brief: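 HepG2 cells transiently transfected with cis-element-driven multiple reporter transcription units, dosed for 24 h. Reporter mRNA measured by RT-PCR, 6-FAM primer-extension labelling, HpaI digestion and capillary electrophoresis; bidirectional fit versus DMSO baseline.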

[3] = ATG_EGR_CIS: Attagene CIS-FACTORIAL HepG2 Assay for human Early Growth Response 1 (EGR1) (AID 2282938); details: HepG2 Attagene CIS-FACTORIAL EGR reporter mRNA; actives raise or lower the signal
Method in brief: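 HepG2 cells transiently transfected with cis-promoter-driven multiplexed reporter transcription units; reporter mRNA measured 24 h after compound dosing by RT-PCR, 6-FAM primer extension, HpaI digestion and capillary electrophoresis. Bidirectional fit versus DMSO baseline.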

[4] = ATG_M_19_CIS: Attagene CIS-FACTORIAL HepG2 Assay for M19 Transcription Factor (Internal Marker) (AID 2282939); details: HepG2 Attagene CIS-FACTORIAL M19 internal marker reporter; actives raise or lower the signal
Method in brief: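 Chemical-treated HepG2 (24 h) with MRTU constructs; reporter transcripts detected by fluorescent RT-PCR fragment analysis on capillary electrophoresis. Internal background marker, DMSO as baseline.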

[5] = ATG_ERE_CIS: Attagene CIS-FACTORIAL HepG2 Assay for Estrogen Response Element (ERE) (AID 2282940); details: HepG2 ERE cis-reporter, Attagene RNA transcript; actives raise or lower the signal
Method in brief: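 Human liver cells (HepG2) bearing transiently transfected, promoter-regulated reporter units were exposed 24 h. Reporter mRNA induction was detected by capillary electrophoresis of labelled RT-PCR products and fitted bidirectionally to DMSO.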

[6] = ATG_Ets_CIS: Attagene CIS-FACTORIAL HepG2 Assay for human Erythroblast Transformation Specific (ETS) (AID 2282941); details: HepG2 ETS cis-reporter transcription, actives raise or lower the signal
Method in brief: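 Human HepG2 hepatoma cells were transiently transfected with promoter-driven reporter constructs and treated for 24 hours. Reporter transcripts were quantified by RT-PCR with fluorescent primer extension; bidirectional curve fitting used DMSO as reference.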

[7] = target: Hepatocyte nuclear factor 3-beta (Homo sapiens) (UniProt Q9Y261); assay: ATG_FoxA2_CIS: Attagene CIS-FACTORIAL HepG2 Assay for human Forkhead box A2 (FOXA2) (AID 2282942); details: HepG2 cis-reporter transcription factor activity, 24 h; actives raise or lower the signal
Method in brief: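 HepG2 cells transiently transfected with multiple cis-regulated reporter transcription units, dosed for 24 h. Reporter mRNA measured by RT-PCR, 6-FAM labelling, HpaI digestion and capillary electrophoresis; bidirectional fitting against DMSO baseline.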

[8] = ATG_FoxO_CIS: Attagene CIS-FACTORIAL HepG2 Assay for human Forkhead box O (FoxO) (AID 2282943); details: HepG2 Attagene cis-reporter, FoxO element, mRNA; actives raise or lower the signal
Method in brief: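 HepG2 cells transiently transfected with cis-promoter-driven multiple reporter transcription units; 24 h after chemical dosing, reporter mRNA quantified by RT-PCR, fluorescent primer extension, HpaI digestion and capillary electrophoresis. Bidirectional fitting versus DMSO baseline.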

[9] = ATG_GATA_CIS: Attagene CIS-FACTORIAL HepG2 Assay for human GATA Binding Protein (AID 2282944); details: HepG2 GATA cis-element reporter, Attagene multiplex mRNA; actives raise or lower the signal
Method in brief: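 Transfected cis-reporter HepG2 cells were treated with chemicals for 24 hours. Total RNA was then converted to cDNA, amplified with reporter-specific primers and analysed by fluorescent capillary electrophoresis, using DMSO-treated wells as baseline.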

[10] = ATG_GLI_CIS: Attagene CIS-FACTORIAL HepG2 Assay for human Zinc Finger Protein GLI1 (AID 2282945); details: HepG2, Attagene cis-factorial reporter mRNA, GLI element; actives raise or lower the signal
Method in brief: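 HepG2 cells transiently transfected with cis-promoter multiplexed reporter units report endogenous transcription factor activity. After 24 h chemical exposure, reporter mRNA was quantified by RT-PCR, 6-FAM labelling, HpaI digestion and capillary electrophoresis, with bidirectional fitting against DMSO.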

[11] = ATG_ISRE_CIS: Attagene CIS-FACTORIAL HepG2 Assay for human Interferon Regulatory Factor 1 (IRF1) binding to an Interferon-Stimulated Response Element (ISRE) (AID 2282948); details: HepG2 ISRE cis-reporter (Attagene), mRNA transcription readout; actives raise or lower the signal
Method in brief: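 Cell-based cis-reporter assay; HepG2; 24 h exposure; reporter mRNA by RT-PCR plus capillary electrophoresis fluorescence; activity in either direction scored relative to DMSO.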

[12] = ATG_M_32_CIS: Attagene CIS-FACTORIAL HepG2 Assay for M32 Transcription Factor (Internal Marker) (AID 2282949); details: HepG2 Attagene cis-factorial M32 reporter, mRNA; actives raise or lower the signal;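 also: background control marker of the multiplexed CIS panel rather than a real target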
Method in brief: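 Following 24 h chemical exposure of HepG2 cells transiently expressing cis-promoter reporter constructs, reporter transcript levels were determined by RT-PCR with fluorescent labelling and capillary electrophoresis, then fitted bidirectionally against DMSO.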

[13] = target: Heat shock factor protein 1 (Homo sapiens) (UniProt Q00613); assay: ATG_HSE_CIS: Attagene CIS-FACTORIAL HepG2 Assay for human Heat Shock Transcription Factor 1 (HSE) (AID 2282953); details: HepG2 HSE cis-reporter, Attagene RNA transcription; actives raise or lower the signal
Method in brief: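 Liver-derived HepG2 cells carry transiently introduced multiple reporter units governed by cis promoters. Reporter RNA measured 24 h post-dose through reverse transcription, PCR amplification, fluorescent labelling and capillary electrophoresis, normalised to DMSO.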

[14] = ATG_MRE_CIS: Attagene CIS-FACTORIAL HepG2 Assay for human Metal Responsive Element (MRE) (AID 2282954); details: HepG2 MRE cis-reporter transcription, Attagene multiplex; actives raise or lower the signal
Method in brief: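 HepG2 cells transiently transfected with multiple cis-element reporter units measure endogenous MTF1-driven transcription. After 24 h compound exposure, reporter mRNA is quantified by RT-PCR with 6-FAM labelling, HpaI digestion and capillary electrophoresis; bidirectional fits versus DMSO.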

[15] = ATG_GRE_CIS: Attagene CIS-FACTORIAL HepG2 Assay for human Glucocorticoid Response Elements (GRE) (AID 2282947); details: HepG2 GRE cis-reporter, Attagene multiplex mRNA; actives raise or lower the signal
Method in brief: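 HepG2 cells transiently transfected with multiple cis-promoter reporter units measure endogenous TF activity; 24 h compound exposure. Reporter mRNA quantified by RT-PCR, FAM labelling, HpaI digestion and capillary electrophoresis; bidirectional fit vs DMSO baseline.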

[16] = ATG_M_06_CIS: Attagene CIS-FACTORIAL HepG2 Assay for M06 Transcription Factor (Internal Marker) (AID 2282950); details: HepG2 Attagene CIS-FACTORIAL M06 internal marker reporter; actives raise or lower the signal
Method in brief: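 Cells (HepG2, transiently carrying cis-driven reporter units) receive chemical for 24 h before RNA isolation. Reporter cDNA is PCR-amplified, FAM-labelled by primer extension, HpaI-digested and sized on a capillary analyser.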

[17] = target: Hypoxia-inducible factor 1-alpha (Homo sapiens) (UniProt Q16665); assay: ATG_HIF1a_CIS: Attagene CIS-FACTORIAL HepG2 Assay for human Hypoxia Inducible Factor 1 (HIF1A) (AID 2282951); details: HepG2 Attagene cis-factorial HIF1a reporter transcription; actives raise or lower the signal
Method in brief: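 HepG2 cells transiently transfected with multiplexed cis-promoter reporter units; reporter mRNA read 24 h after dosing by RT-PCR, 6-FAM primer-extension labelling, HpaI digestion and capillary electrophoresis. Bidirectional fit versus DMSO baseline.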

[18] = target: Hepatocyte nuclear factor 6 (Homo sapiens) (UniProt Q9UBC0); assay: ATG_HNF6_CIS: Attagene CIS-FACTORIAL HepG2 Assay for human Hepatocyte Nuclear Factor 6 (HNF6) (AID 2282952); details: HepG2 Attagene cis-factorial HNF6 reporter transcription; actives raise or lower the signal
Method in brief: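 Cells are HepG2 carrying transiently transfected cis-promoter reporter units. Treatment lasts 24 h, after which reporter transcripts are reverse-transcribed, amplified, FAM-labelled and sized by capillary electrophoresis. DMSO serves as baseline.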

Measured: AC50

Sequence of Hepatocyte nuclear factor 6 (Homo sapiens) (Q9UBC0 whole entry, looked up): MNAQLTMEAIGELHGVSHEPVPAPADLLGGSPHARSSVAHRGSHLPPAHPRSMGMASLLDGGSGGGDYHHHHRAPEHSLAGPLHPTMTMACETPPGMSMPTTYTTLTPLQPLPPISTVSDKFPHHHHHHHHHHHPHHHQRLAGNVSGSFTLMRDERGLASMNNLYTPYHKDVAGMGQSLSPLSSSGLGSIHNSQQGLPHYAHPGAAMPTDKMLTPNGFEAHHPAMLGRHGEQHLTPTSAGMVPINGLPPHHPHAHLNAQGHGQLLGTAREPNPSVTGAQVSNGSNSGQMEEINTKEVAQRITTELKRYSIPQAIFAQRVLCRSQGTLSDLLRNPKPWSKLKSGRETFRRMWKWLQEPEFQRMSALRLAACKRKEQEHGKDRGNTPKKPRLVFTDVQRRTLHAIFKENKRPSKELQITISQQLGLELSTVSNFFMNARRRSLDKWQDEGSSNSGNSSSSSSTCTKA
Sequence of Heat shock factor protein 1 (Homo sapiens) (Q00613 whole entry, looked up): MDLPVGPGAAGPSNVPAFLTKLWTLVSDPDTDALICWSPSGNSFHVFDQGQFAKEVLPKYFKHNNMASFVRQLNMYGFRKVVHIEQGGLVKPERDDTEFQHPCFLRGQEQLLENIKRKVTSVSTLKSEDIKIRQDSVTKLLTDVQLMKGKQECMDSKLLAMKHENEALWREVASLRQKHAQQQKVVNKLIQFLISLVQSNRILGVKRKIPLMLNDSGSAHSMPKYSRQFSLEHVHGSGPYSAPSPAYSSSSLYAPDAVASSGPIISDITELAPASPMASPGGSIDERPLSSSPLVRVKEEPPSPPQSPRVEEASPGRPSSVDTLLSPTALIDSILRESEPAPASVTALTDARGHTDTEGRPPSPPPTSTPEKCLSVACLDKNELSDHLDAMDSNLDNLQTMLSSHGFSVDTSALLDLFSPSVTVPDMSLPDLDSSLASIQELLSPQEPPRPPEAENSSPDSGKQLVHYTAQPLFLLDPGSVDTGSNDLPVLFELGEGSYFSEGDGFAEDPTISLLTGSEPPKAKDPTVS
Sequence of Hepatocyte nuclear factor 3-beta (Homo sapiens) (Q9Y261 whole entry, looked up): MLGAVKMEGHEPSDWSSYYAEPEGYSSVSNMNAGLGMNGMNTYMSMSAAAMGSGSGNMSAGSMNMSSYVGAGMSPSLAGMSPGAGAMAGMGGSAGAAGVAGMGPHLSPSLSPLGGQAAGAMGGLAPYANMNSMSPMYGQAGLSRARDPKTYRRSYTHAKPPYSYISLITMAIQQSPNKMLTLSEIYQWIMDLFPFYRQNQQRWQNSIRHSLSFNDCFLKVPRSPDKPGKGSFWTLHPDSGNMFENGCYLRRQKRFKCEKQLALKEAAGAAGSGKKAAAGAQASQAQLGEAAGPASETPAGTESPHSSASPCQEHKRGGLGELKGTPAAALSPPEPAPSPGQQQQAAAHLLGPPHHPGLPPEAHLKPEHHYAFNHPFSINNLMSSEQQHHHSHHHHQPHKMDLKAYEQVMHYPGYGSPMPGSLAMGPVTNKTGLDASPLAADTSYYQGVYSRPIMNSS
Sequence of Hypoxia-inducible factor 1-alpha (Homo sapiens) (Q16665 whole entry, looked up): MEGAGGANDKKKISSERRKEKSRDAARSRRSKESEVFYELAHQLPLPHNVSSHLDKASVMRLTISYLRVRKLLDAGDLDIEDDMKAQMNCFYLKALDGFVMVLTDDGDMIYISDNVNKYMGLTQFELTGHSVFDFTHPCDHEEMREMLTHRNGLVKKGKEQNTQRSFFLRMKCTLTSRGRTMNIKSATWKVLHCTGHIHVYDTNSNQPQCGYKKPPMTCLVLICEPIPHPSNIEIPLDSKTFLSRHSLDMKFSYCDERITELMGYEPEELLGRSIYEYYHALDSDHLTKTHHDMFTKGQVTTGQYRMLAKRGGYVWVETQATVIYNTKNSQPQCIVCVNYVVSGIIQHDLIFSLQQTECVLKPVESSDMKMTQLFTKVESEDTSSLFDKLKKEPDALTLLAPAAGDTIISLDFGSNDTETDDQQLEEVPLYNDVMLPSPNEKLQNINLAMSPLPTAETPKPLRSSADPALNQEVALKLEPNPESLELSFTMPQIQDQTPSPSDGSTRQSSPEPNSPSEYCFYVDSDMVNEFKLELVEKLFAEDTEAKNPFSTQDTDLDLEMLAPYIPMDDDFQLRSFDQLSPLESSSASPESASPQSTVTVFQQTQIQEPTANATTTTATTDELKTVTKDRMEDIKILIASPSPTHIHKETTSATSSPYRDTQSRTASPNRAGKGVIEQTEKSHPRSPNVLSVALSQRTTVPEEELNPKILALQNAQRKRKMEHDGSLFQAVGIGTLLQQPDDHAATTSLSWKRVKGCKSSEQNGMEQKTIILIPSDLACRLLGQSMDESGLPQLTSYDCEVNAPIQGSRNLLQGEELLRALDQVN
Sequence of Transcription factor E2F1 (Homo sapiens) (Q01094 whole entry, looked up): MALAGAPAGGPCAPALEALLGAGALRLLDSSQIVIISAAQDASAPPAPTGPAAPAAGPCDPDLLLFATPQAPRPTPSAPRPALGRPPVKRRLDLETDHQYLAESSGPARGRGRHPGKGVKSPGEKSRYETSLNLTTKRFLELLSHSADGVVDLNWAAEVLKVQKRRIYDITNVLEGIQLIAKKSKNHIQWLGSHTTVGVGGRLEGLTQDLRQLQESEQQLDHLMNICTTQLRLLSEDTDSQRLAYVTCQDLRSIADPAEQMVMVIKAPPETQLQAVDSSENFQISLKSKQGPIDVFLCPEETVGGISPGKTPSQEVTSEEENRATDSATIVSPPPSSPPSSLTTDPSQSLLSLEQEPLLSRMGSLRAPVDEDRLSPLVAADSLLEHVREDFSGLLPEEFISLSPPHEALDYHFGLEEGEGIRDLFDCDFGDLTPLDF

COc1cc(OC)c2ccc(=O)oc2c1
not listed: [15] | [16] | [17] | [18]
inactive: all other assays above

c1ccc2c(c1)-c1ccc3ccc4cccc5cc-2c1c3c45
active: [7] 0.381 µM | [17] 0.0166 µM
not listed: [5] | [6] | [12]
inactive: all other assays above

CCCCCCCCCCCCOC(C)=O
not listed: [15]
inactive: all other assays above

C=CC(=O)OCC(CO)(COC(=O)C=C)COC(=O)C=C
active: [1] 27 µM | [3] 5.52 µM | [7] 123 µM | [8] 13.4 µM | [11] 7.12 µM | [12] 122 µM | [13] 161 µM | [14] 5.67 µM
inactive: [4] | [10] | [15] | [16] | [17] | [18]

O=C(O)CS
not listed: [18]
inactive: all other assays above

CC/C=C\CCCCO
not listed: [5] | [9] | [15]
inactive: all other assays above
